# Compound activity deposited in PubChem BioAssay by several laboratories.
# Pemphigus Ab inh = human desmoglein-3 autoantibody binding inhibition. P32926. DSG3-coupled beads, scFv-anti-DSG3-GFP binding, flow cytometry; hits give low values. binding (percent of control), % at 10 µM. 310,000 tested, 0.48% active. AID 588358;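 active = binding more than 3 SD below its plate's average and above zero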;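 note: hits lower antibody fragment binding to DSG3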
# NSD2 HMT inh = blocks human histone methyltransferase NSD2 | AID 743445 | 310,000 tested, 0.54% active | O96028 | NSD2 peptide methylation, AlphaScreen, 120 min | inhibition, % at 12.5 µM; in the data active = inhibition above about 50%
# Target sequence (O96028 whole entry, looked up): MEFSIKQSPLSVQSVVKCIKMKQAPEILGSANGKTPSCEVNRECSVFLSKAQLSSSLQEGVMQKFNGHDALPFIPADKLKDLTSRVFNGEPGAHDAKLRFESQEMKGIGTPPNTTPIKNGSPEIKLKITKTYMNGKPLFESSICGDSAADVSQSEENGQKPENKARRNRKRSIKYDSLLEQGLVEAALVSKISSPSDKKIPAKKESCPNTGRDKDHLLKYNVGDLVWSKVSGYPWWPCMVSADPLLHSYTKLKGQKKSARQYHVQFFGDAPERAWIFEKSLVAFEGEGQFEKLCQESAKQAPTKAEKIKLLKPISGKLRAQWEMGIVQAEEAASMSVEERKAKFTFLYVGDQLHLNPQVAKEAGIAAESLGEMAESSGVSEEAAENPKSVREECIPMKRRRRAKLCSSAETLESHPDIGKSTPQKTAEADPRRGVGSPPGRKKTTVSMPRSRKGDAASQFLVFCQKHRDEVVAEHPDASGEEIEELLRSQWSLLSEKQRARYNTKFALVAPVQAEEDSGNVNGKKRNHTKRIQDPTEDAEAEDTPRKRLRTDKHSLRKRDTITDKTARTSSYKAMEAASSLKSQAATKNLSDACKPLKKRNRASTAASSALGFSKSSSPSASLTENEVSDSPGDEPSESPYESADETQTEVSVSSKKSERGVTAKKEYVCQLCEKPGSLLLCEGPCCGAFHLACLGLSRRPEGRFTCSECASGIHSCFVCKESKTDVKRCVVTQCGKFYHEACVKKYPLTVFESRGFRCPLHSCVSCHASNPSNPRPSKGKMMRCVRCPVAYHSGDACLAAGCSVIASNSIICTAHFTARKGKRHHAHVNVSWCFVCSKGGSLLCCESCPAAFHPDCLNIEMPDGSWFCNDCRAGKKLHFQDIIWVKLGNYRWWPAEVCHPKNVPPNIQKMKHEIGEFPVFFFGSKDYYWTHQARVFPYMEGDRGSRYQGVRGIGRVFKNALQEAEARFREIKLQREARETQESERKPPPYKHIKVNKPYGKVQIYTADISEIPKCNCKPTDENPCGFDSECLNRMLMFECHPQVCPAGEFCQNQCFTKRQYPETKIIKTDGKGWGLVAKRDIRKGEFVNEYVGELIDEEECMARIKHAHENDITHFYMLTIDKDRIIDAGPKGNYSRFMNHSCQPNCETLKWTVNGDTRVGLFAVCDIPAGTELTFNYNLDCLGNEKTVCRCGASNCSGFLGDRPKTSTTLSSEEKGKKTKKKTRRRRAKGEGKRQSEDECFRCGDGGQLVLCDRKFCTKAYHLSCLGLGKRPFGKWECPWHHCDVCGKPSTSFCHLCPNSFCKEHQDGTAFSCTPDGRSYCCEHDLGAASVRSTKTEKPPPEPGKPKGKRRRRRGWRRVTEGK
# N-glyco inh = N-linked glycosylation inhibition; reporter increase, % at 12.5 µM; D54 ERlucT glycosylation luciferase reporter, 24 h; percent of 100 nM tunicamycin response; AID 588692; 360,000 tested, 0.23% active;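 active = mean luciferase reporter signal, scaled so untreated is 0 and the glycosylation-blocking control 100, at or above a set limit in every replicate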;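 note: luciferase carries N-glycosylation sites so blocking glycosylation raises the light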
# ATG4B inhibitor = inhibitors of human ATG4B cysteine protease. ATG4B cleavage of LC3-PLA2, NBD-HPC fluorescence, 1 h. inhibition, % at 8.33 µM. 340,000 tested, 0.51% active. AID 504462; in the data active = inhibition above about 40%
# Vif inh = blocks HIV Vif function. inhibition, % at 7.49 µM. 340,000 tested, 0.35% active. HEK293T cells, Vif self-association by quenched fluorescence, imaging, 24 h. AID 602346; in the data active = inhibition above about 50%, passing the limit was not always enough
# CaV13 FRET inh = Disruptors of the CACNA1D IQ motif to Ca2+-dependent inactivation inhibitor domain association, primary screening, Förster resonance energy transfer in intact living …. HEK cells, CFP/YFP FRET ICDI-IQ, plate reader, 10 min; percent FRET-ratio fall versus neutral wells. inhibition, % at 12.3 µM. 340,000 tested, 0.098% active;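 active = mean replicate inhibition of at least 30% and at least 1% of replicates passing that level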
# Alpha artifact = interferes with AlphaScreen signal, flagging NSD2 false positives; AID 1053174; shares compounds with NSD2 HMT inh; AlphaScreen artifact counterscreen, preloaded methylated H4 peptide; AC35, µM (titrated, usually from 10 µM); 1,500 tested, 9.4% active; call rule not given here
# A number is an active result; i = inactive; nt = no result given. Rows were chosen to be rich in hits. Some 1.9% of all compounds tested hit in one or more screens of this group.
SMILES,Pemphigus Ab inh,NSD2 HMT inh,N-glyco inh,ATG4B inhibitor,Vif inh,CaV13 FRET inh,Alpha artifact
O=[N+]([O-])c1ccc(N(CCO)CCO)c2c1no[n+]2[O-],i,135,i,nt,61,i,i
CN1CCN(c2ccc(Cl)cc2N)CC1,i,i,i,i,i,i,nt
O=C1NC(=O)C(Sc2ccccc2[N+](=O)[O-])C(=O)N1,nt,85,i,i,i,i,i
Clc1ccccc1Nc1ncnc(-n2cccc2)n1,i,128,i,i,i,i,i
CCCCNC(=O)c1c(N)n(CCCOC)c2nc3ccccc3nc12,i,106,i,i,i,i,i
Clc1ccccc1NC1=NCCCS1,i,i,i,i,i,i,nt
CCC(=NCCCN(CC)CC)c1c(O)n(C2CCCCC2)c(=O)[nH]c1=O,i,51,i,i,i,i,i
Cc1cc(/C=C2\C(=O)NC(=O)N(Cc3ccccc3Cl)C2=O)c(C)n1-c1ccc(C(=O)O)cc1,i,58,i,i,i,i,i
COCCCNC(=O)c1c(NC(=O)c2ccco2)n(Cc2ccccc2)c2nc3ccccc3nc12,i,106,i,i,i,nt,i
COCCNC(=O)c1c(N)n(CCC(C)C)c2nc3ccccc3nc12,i,i,i,i,i,i,nt
CCOC(=O)C(O)(c1ccc(N(CC)C(=O)COc2ccccc2)cc1)C(F)(F)F (configuration not stated),i,i,i,i,i,i,nt
CC(=O)NC1=C(N2CC2C)C(=O)C(NC(C)=O)=C(N2CC2C)C1=O (configuration not stated),i,115,i,i,i,i,i
CN1C(=O)C(=Cc2ccccc2Oc2ccc(Cl)cc2)C(=O)N(C)C1=O,i,i,i,i,i,i,nt
N#Cc1c(Cl)nc(Cl)c2c1CCN(Cc1ccccc1)C2,i,i,i,i,i,i,nt
CCNCCNc1ccc([N+](=O)[O-])c2cccnc12,i,100,i,i,i,i,i
CCOC(=O)c1c(NS(=O)(=O)c2ccccc2)n(CCCOC)c2nc3ccccc3nc12,i,68,i,i,i,i,i
CN1CCN(c2ccc(N)cc2Cl)CC1,i,77,i,i,i,i,i
Cc1cc(/C=C2\C(=O)NC(=O)N(Cc3ccccc3)C2=O)c(C)n1-c1ccc(Cl)c(C(=O)O)c1,i,137,i,i,i,i,i
CC(=NCCN(C)C)c1c(O)n(Cc2ccccc2)c(=O)[nH]c1=O,nt,i,i,i,i,i,nt
CCCCn1nnnc1C(c1ccnc2ccccc12)N1CCC2(CC1)C(=O)NCN2c1ccccc1 (configuration not stated),nt,nt,i,nt,i,i,nt
COCCCn1c(N)c(C(=O)OCCOC)c2nc3ccccc3nc21,i,73,i,i,i,nt,i
c1ccc2c(NC3=NCCS3)cccc2c1,nt,i,i,i,i,nt,nt
